The text below walks through data of PubChem BioAssay (NCI).

Assay [1] can be described thus: NCI Yeast Anticancer Drug Screen. Data for the rad50 strain (AID 155).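 Note: 0% = growth of vehicle-only cultures of the same strain.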 Particulars: S. cerevisiae rad50 strain growth inhibition, hits give high values. The essentials:
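Yeast carrying a defined DNA repair defect were exposed to test compounds, and growth was compared with vehicle-treated controls to give percent inhibition.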

The nature of assay [2]: NCI Yeast Anticancer Drug Screen. Data for the mec2-1 strain (AID 157). Particulars: S. cerevisiae mec2-1 strain, hits give high values. The method in brief:
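Test agents were screened against the mec2-1 yeast strain, with defined DNA repair or cell cycle alteration. Growth was scored as inhibition against vehicle-only controls.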

Assay [3] in a line: NCI Yeast Anticancer Drug Screen. Data for the sgs1 mgt1 strain (AID 161).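 Note: 0% = growth of cultures given vehicle only.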 The conditions noted are these: S. cerevisiae sgs1 mgt1 strain, hits give high values. The essentials:
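Inhibition of yeast growth, normalised to vehicle-treated controls, is reported for a strain bearing genetic alterations in DNA damage repair.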

Assay [4] is described as follows: NCI Yeast Anticancer Drug Screen. Data for the cln2 rad14 strain (AID 165).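 Note: 0% = growth equal to vehicle treated cultures.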 Particulars: S. cerevisiae cln2 rad14 strain, hits give high values. The method in brief: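 Growth of compound-exposed yeast (cln2 rad14 genotype) measured and expressed as inhibition relative to vehicle.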
A short description of assay [5]: NCI Yeast Anticancer Drug Screen. Data for the mlh1 rad18 strain (AID 175). The conditions noted are these: S. cerevisiae mlh1 rad18 strain growth inhibition, hits give high values. The essentials: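 In this whole-cell yeast screen, a strain with altered DNA damage repair is challenged with compound, and its growth is measured against matched vehicle-treated controls.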

The nature of assay [6]: NCI Yeast Anticancer Drug Screen. Data for the bub3 strain (AID 167). The conditions noted are these: S. cerevisiae bub3 mutant strain, hits give high values. The method in brief: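 Compounds were applied to a genetically altered yeast strain carrying a cell-cycle control defect. Growth inhibition was scored against vehicle-treated controls.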
Setting [7] is: at 5.0 µM (retest, dose inferred, filed as 0.5).
Setting [8] is: at 50.0 µM (retest, dose inferred, filed as 5.0).

Compounds without any hit were thinned out: in the full panel of roughly 79,000, 15% have a hit. Values without a mark were called inactive. Active and inactive are the calls of the source. Cut-off read from the data, not from the text of the source: active = growth inhibition above about 70%; inactive = the rest.

For `O=[N+]([O-])c1cc(-c2ccccc2)ccc1O`, the growth inhibition in assay [1] (setting [7]) was -3%; in assay [1] (setting [8]), 10%; in assay [1] (at 50.0 µM), 98% (active); in assay [2] (setting [7]), 5%; in assay [2] (setting [8]) it was 12%; in assay [2] (at 50.0 µM) it was 98.7% (active). Also, the growth inhibition was -1% in assay [3] (setting [7]); 7% in assay [3] (setting [8]); 97.4% (active) in assay [3] (at 50.0 µM); -3% in assay [4] (setting [7]); 2% in assay [4] (setting [8]); 98% (active) in assay [4] (at 50.0 µM). Also, the growth inhibition was -1% in assay [5] (setting [7]), 7% in assay [5] (setting [8]) and 98.8% (active) in assay [5] (at 50.0 µM).

As to `O=c1oc2cc(O)ccc2c(O)c1C(c1ccc(/C=C/c2ccccc2)cc1)c1c(O)c2ccc(O)cc2oc1=O`, the growth inhibition in assay [1] (setting [7]) is 43%; in assay [1] (setting [8]), 98% (active); in assay [1] (at 50.0 µM) it was 89% (active); in assay [2] (setting [7]), 19%; in assay [2] (setting [8]) it was 99% (active); in assay [2] (at 50.0 µM), 91.8% (active). In addition, the growth inhibition in assay [3] (setting [7]) was -20%; in assay [3] (setting [8]), 97% (active); in assay [3] (at 50.0 µM) it was 89.8% (active); in assay [4] (setting [7]) it was 14%; in assay [4] (setting [8]) it was 98% (active); in assay [4] (at 50.0 µM), 90.7% (active). Besides, the growth inhibition in assay [5] (setting [7]) was 8%; in assay [5] (setting [8]), 99% (active); in assay [5] (at 50.0 µM) it was 92.5% (active).

`Clc1nc(Cl)nc(Nc2ccccc2Cl)n1`: the growth inhibition in assay [1] (setting [7]) was 67%; in assay [1] (setting [8]) it was 96% (active); in assay [1] (at 50.0 µM), 99% (active); in assay [2] (setting [7]) it was 40%; in assay [2] (setting [8]) it was 97% (active); in assay [2] (at 50.0 µM), 96.7% (active). The growth inhibition in assay [3] (setting [7]) was 53%; in assay [3] (setting [8]) it was 98% (active); in assay [3] (at 50.0 µM) it was 98.9% (active); in assay [4] (setting [7]), 21%; in assay [4] (setting [8]) it was 97% (active); in assay [4] (at 50.0 µM), 95.8% (active). Besides, the growth inhibition is 82% (active) in assay [6] (setting [7]); 99% (active) in assay [6] (setting [8]); 98.6% (active) in assay [6] (at 50.0 µM); 24% in assay [5] (setting [7]); 95% (active) in assay [5] (setting [8]); 97.2% (active) in assay [5] (at 50.0 µM).

For `COc1cc(C(=O)[O][Hg][CH2]C2CC(O)CC([CH2][Hg][O]C(=O)c3cc(OC)c(OC)c(OC)c3)O2)cc(OC)c1OC` (centres undefined), the growth inhibition was 97% (active) in assay [1] (setting [7]); 98% (active) in assay [1] (setting [8]); 99.3% (active) in assay [1] (at 50.0 µM); 98% (active) in assay [2] (setting [7]); 99% (active) in assay [2] (setting [8]); 99.6% (active) in assay [2] (at 50.0 µM). Moreover, the growth inhibition in assay [3] (setting [7]) was 99% (active); in assay [3] (setting [8]) it was 99% (active); in assay [3] (at 50.0 µM), 99.6% (active); in assay [4] (setting [7]), 95% (active); in assay [4] (setting [8]), 96% (active); in assay [4] (at 50.0 µM) it was 98.5% (active). The growth inhibition was 97% (active) in assay [6] (setting [7]); 99% (active) in assay [6] (setting [8]); 99.1% (active) in assay [6] (at 50.0 µM); 99% (active) in assay [5] (setting [7]); 99% (active) in assay [5] (setting [8]); 98.7% (active) in assay [5] (at 50.0 µM).

Consider `O=C(N/N=C/c1cc(Br)cc(Br)c1[O-])c1ccccc1O.O=C(N/N=C/c1cc(Br)cc(Br)c1[O-])c1ccccc1O.[Ni+2]`, for which the growth inhibition in assay [1] (setting [7]) was 97% (active); in assay [1] (setting [8]) it was 98% (active); in assay [1] (at 50.0 µM) it was 18.4%; in assay [2] (setting [7]), 98% (active); in assay [2] (setting [8]), 98% (active); in assay [2] (at 50.0 µM) it was 87% (active). The growth inhibition is 98% (active) in assay [3] (setting [7]); 99% (active) in assay [3] (setting [8]); 61.2% in assay [3] (at 50.0 µM); 93% (active) in assay [4] (setting [7]); 98% (active) in assay [4] (setting [8]); 31.6% in assay [4] (at 50.0 µM). The growth inhibition in assay [6] (setting [7]) was 96% (active); in assay [6] (setting [8]) it was 97% (active); in assay [6] (at 50.0 µM), 85.5% (active); in assay [5] (setting [7]) it was 96% (active); in assay [5] (setting [8]), 98% (active); in assay [5] (at 50.0 µM), 55.6%.

Turning to `C#CC(/C=C/Cl)(CC)OC(N)=O` (centres undefined), the growth inhibition was 3% in assay [1] (setting [7]); 13% in assay [1] (setting [8]); 1.8% in assay [1] (at 50.0 µM); 4% in assay [2] (setting [7]); 5% in assay [2] (setting [8]); 11.6% in assay [2] (at 50.0 µM). The growth inhibition in assay [3] (setting [7]) is 3%; in assay [3] (setting [8]) it was 5%; in assay [3] (at 50.0 µM) it was -2%; in assay [4] (setting [7]) it was 6%; in assay [4] (setting [8]), -7%; in assay [4] (at 50.0 µM), 75.8% (active). Also, the growth inhibition is 0% in assay [6] (setting [7]); 43% in assay [6] (setting [8]); 55.9% in assay [6] (at 50.0 µM); 9% in assay [5] (setting [7]); 16% in assay [5] (setting [8]); 31.2% in assay [5] (at 50.0 µM).

As for `CC(C)[S-].CC(C)[S-].[Pt+2].c1ccc([PH+](c2ccccc2)c2ccccc2)cc1.c1ccc([PH+](c2ccccc2)c2ccccc2)cc1`, the growth inhibition is 4% in assay [1] (setting [7]); 96% (active) in assay [1] (setting [8]); 88.2% (active) in assay [1] (at 50.0 µM); 5% in assay [2] (setting [7]); 97% (active) in assay [2] (setting [8]); 90.3% (active) in assay [2] (at 50.0 µM). Besides, the growth inhibition in assay [3] (setting [7]) was 2%; in assay [3] (setting [8]), 98% (active); in assay [3] (at 50.0 µM), 86.2% (active); in assay [4] (setting [7]) it was -2%; in assay [4] (setting [8]) it was 96% (active); in assay [4] (at 50.0 µM), 55.9%. Also, the growth inhibition in assay [6] (setting [7]) is 7%; in assay [6] (setting [8]), 97% (active); in assay [6] (at 50.0 µM), 67.3%; in assay [5] (setting [7]) it was 4%; in assay [5] (setting [8]), 97% (active); in assay [5] (at 50.0 µM), 95.7% (active).

Consider `CC(=O)Nc1ccccc1[As](OC(C)=O)c1ccccc1` (centres undefined), for which the growth inhibition in assay [1] (setting [7]) was 18%; in assay [1] (setting [8]), 97% (active); in assay [1] (at 50.0 µM), 99.3% (active); in assay [2] (setting [7]) it was 11%; in assay [2] (setting [8]) it was 99% (active); in assay [2] (at 50.0 µM) it was 99.4% (active). Also, the growth inhibition was 28% in assay [3] (setting [7]); 98% (active) in assay [3] (setting [8]); 99.5% (active) in assay [3] (at 50.0 µM); 99% (active) in assay [4] (setting [7]); 84% (active) in assay [4] (setting [8]); 98.7% (active) in assay [4] (at 50.0 µM). In addition, the growth inhibition in assay [6] (setting [7]) was -3%; in assay [6] (setting [8]) it was 99% (active); in assay [6] (at 50.0 µM) it was 99.5% (active); in assay [5] (setting [7]) it was 29%; in assay [5] (setting [8]) it was 98% (active); in assay [5] (at 50.0 µM), 99% (active).

For the compound `Cc1ccc(S(=O)(=O)N=S(=O)(CCCl)CCCl)cc1`, the growth inhibition in assay [1] (setting [7]) is 16%; in assay [1] (setting [8]), 98% (active); in assay [1] (at 50.0 µM), 94% (active); in assay [2] (setting [7]), 17%; in assay [2] (setting [8]) it was 97% (active); in assay [2] (at 50.0 µM), 88.5% (active). In addition, the growth inhibition was 25% in assay [3] (setting [7]); 99% (active) in assay [3] (setting [8]); 97.5% (active) in assay [3] (at 50.0 µM); 18% in assay [4] (setting [7]); 94% (active) in assay [4] (setting [8]); 62.9% in assay [4] (at 50.0 µM). Besides, the growth inhibition is 9% in assay [6] (setting [7]); 89% (active) in assay [6] (setting [8]); 47.4% in assay [6] (at 50.0 µM); 27% in assay [5] (setting [7]); 98% (active) in assay [5] (setting [8]); 96.7% (active) in assay [5] (at 50.0 µM).

Take `CNP1(=O)OC(c2ccccc2)=CCN1CCCl` (centres undefined): the growth inhibition in assay [1] (setting [7]) was 3%; in assay [1] (setting [8]), -1%; in assay [1] (at 50.0 µM), 76.3% (active); in assay [2] (setting [7]) it was -2%; in assay [2] (setting [8]), 10%; in assay [2] (at 50.0 µM), 47.6%. In addition, the growth inhibition in assay [3] (setting [7]) was 5%; in assay [3] (setting [8]) it was -1%; in assay [3] (at 50.0 µM), 58.8%; in assay [4] (setting [7]) it was 0%; in assay [4] (setting [8]), 6%; in assay [4] (at 50.0 µM), -30.3%. In addition, the growth inhibition in assay [6] (setting [7]) was 0%; in assay [6] (setting [8]) it was -2%; in assay [6] (at 50.0 µM), 23.9%; in assay [5] (setting [7]), 0%; in assay [5] (setting [8]), 5%; in assay [5] (at 50.0 µM) it was 71.2% (active).
